Source: PubChem BioAssay (NCI)
About 83,000 compounds went through this panel and 20% of them were active in at least one assay; those are over-represented in the sample as a whole.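 Single-concentration screen, 48 h exposure, 96-well plates. Endpoint: percent growth. Below 10 = active.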 Unmarked numbers belong to inactive results. The source made the active and inactive calls.

What was measured:
Experiment in all cases: NCI-60 one-dose screen, 48 h (100 = growth as untreated, 0 = no growth, -100 = all killed)
Conditions in all cases: 10 µM unless noted
SK-MEL-2 melanoma = test system: SK-MEL-2 melanoma
EKVX NSCLC = test system: EKVX NSCLC
SN12C renal = test system: SN12C renal
UO-31 renal = test system: UO-31 renal
TK-10 renal = test system: TK-10 renal
ACHN renal = test system: ACHN renal
CAKI-1 renal = test system: CAKI-1 renal
A498 renal = test system: A498 renal
CCRF-CEM leukemia = test system: CCRF-CEM leukemia
MOLT-4 leukemia = test system: MOLT-4 leukemia

SMILES | growth (SK-MEL-2 melanoma) | growth (EKVX NSCLC) | growth (SN12C renal) | growth (UO-31 renal) | growth (TK-10 renal) | growth (ACHN renal) | growth (CAKI-1 renal) | growth (A498 renal) | growth (CCRF-CEM leukemia) | growth (MOLT-4 leukemia)
COc1cc(Cc2cc(OC)c(O)c(OC)c2)cc(OC)c1O | 76.6% | 110% | 97.7% | 120% | 107% | 106% | 73.9% | 88.6% | 59.9% | 74.9%
OC1CSSC1Cn1cnc2c(Nc3ccc(OCc4cccc(F)c4)c(Cl)c3)ncnc21 (stereo not given) | -33.4% (active) | -71.9% (active) | 30.5% | 11.9% | -5.98% (active) | 15.6% | 19.6% | 69.6% | -8.33% (active) | -41.8% (active)
Cc1ccc(O)c(NC(=O)c2cccc(Nc3ccnc(C(F)(F)F)c3)c2)c1 | 82.7% | 41.7% | 39.9% | 29.3% | 92.2% | 57.8% | 41.6% | 96.1% | -1.16% (active) | -4.89% (active)
COc1ccc(C2CC(n3ccnc3)c3cc(OC)c(OC)c(OC)c32)cc1O (stereo not given) | 89.6% | 101% | 104% | 79.9% | 101% | 86.4% | 74.5% | 88.3% | 90.9% | 90%
COC1C(O)CC(OC2CC(OC3CC(O[C@@H]4C(=O)c5c(cc6cc(OC7CC(OC8CC(O)C(O)C(C)O8)C(O)C(C)O7)c(C)c(O)c6c5O)CC4[C@H](OC)C(=O)C(C)=O)OC(C)C3O)OC(C)C2O)OC1C (stereo not given in full) | -41.9% (active) | 3.71% (active) | 7.44% (active) | -27.7% (active) | -8.69% (active) | 5.29% (active) | 16.9% | -44.1% (active) | 4.37% (active) | -6.83% (active)
CC1(C)N=C(N)N=C(N)N1c1cc(Cl)ccc1Cl | 19.5% | 99.7% | 90.4% | 91% | 94% | -25.2% (active) | 9.84% (active) | 83.8% | 96.1% | 71.1%
CC(C)(Sc1cc(C(C)(C)C)c(O)c(C(C)(C)C)c1)Sc1cc(C(C)(C)C)c(OC(=O)CCC(=O)O)c(C(C)(C)C)c1 | 23.4% | 44.1% | 34.2% | 33.2% | 60.5% | 44.5% | 54.5% | 63.6% | 35.8% | 73.3%
COC12C=C/C(=C(/C(=O)OCc3cncnc3)C(=O)CCCCCCCCC3(OC)C=C/C(=C(/C(=O)OCc4cncnc4)C(=O)CCCCCCCC1)O3)O2 | -13.1% (active) | -20.5% (active) | -34.7% (active) | -73.6% (active) | -23.6% (active) | -93.7% (active) | -43.5% (active) | -94.1% (active) | -18.2% (active) | -13.4% (active)
CS(=O)(=O)Nc1cc(-c2ccc3ncnc(Nc4ccc(OCc5ccccn5)c(Cl)c4)c3c2)cnc1Cl | -65% (active) | 3.3% (active) | 20% | 0.194% (active) | -19.8% (active) | 23.7% | 29.2% | -61% (active) | -2.25% (active) | -29.5% (active)
COc1ccc(C(=O)/C=C/c2ccccc2)cc1S(N)(=O)=O | 89.8% | 95.6% | 44.9% | 54.7% | 66.8% | 74.9% | 82.3% | 85.3% | 57.8% | 57.5%
COc1cc(C=Nc2oc(-c3ccccc3)c(-c3ccccc3)c2C#N)cc(CN2CCCC2)c1O | 105% | 91.8% | 91.8% | 68% | 123% | 85.1% | 77.3% | 64.4% | 102% | 104%
c1cc(OCCN2CCCCC2)ccc1CNc1ccc2nc(CCC3CCCCC3)[nH]c2c1 | -11.3% (active) | 75.8% | 64.4% | -30.4% (active) | 80.1% | 45.4% | -28.5% (active) | 10.5% | 5.76% (active) | 7.66% (active)
COc1ccc(Oc2ccc(/C=C/C(=O)c3cc4ccccc4oc3=O)cc2)cc1 | 102% | 94.5% | 86.1% | 48% | 147% | 91.3% | 74.8% | 121% | 28.1% | 57.9%
O=S(=O)(N=C1C(Cl)=C(Cl)C(=NS(=O)(=O)c2ccccc2)C(Cl)=C1Cl)c1ccccc1 | 14% | 107% | 87.6% | 89.5% | 95.3% | -22.5% (active) | 5% (active) | 96.8% | 73.6% | 55%
COc1ccc(Nc2ncc(I)c(NCCCNC(=O)C3CCC3)n2)cc1 | 35.5% | 21.9% | 19.8% | -94.1% (active) | -14.5% (active) | -21% (active) | 0.394% (active) | -51.4% (active) | 2.24% (active) | 10.5%
COc1cccc(-c2cn3nc(-c4cn(C)c5ccccc45)sc3n2)c1 | 102% | 85.9% | 92% | 71.7% | 105% | 104% | 82.6% | 87.5% | 92% | 87.5%
C#CCOc1cccc(Nc2ncnc3cc(NC(=O)CCl)ccc23)c1 | -55.3% (active) | -49.1% (active) | -83.5% (active) | -88.7% (active) | -85% (active) | -84.1% (active) | -57.7% (active) | -25.6% (active) | -46.9% (active) | -35.4% (active)
CC(C)Cc1nc(Nc2ccccc2)[nH]c(=O)c1C#N | 40.5% | 59.4% | 52.8% | 14% | 82% | 57.5% | 50.9% | 19.4% | 60.2% | 61.6%
C=C[C@@]1(C)CC(=O)[C@@H](C(C)(C)c2cn(C)c3ccc(Br)cc23)C[C@@H]1O[Si](C)(C)C(C)(C)C | 97.8% | 99.3% | 97.6% | 94% | 98.1% | 111% | 90.2% | 106% | 89.5% | 94.7%
CN(C)CCC(=O)C1CC1 | 111% | 111% | 98.9% | 75.9% | 113% | 103% | 102% | 106% | 103% | 96.9%
O=C(NCCN1CCOCC1)OCc1ccc2c(Cl)cc(Cl)c(O)c2n1 | 78.1% | 89.6% | 64.4% | 25.5% | 96.4% | 37.3% | 47.1% | 106% | 48.3% | 57.9%
COc1c2c(cc3c1C(=O)N[C@@H]1[C@@H](O)[C@@H](O)[C@H](O)C[C@@H]31)OCCO2 | 100% | 98.2% | 103% | 86.4% | 95.7% | 103% | 94% | 104% | 105% | 99.6%
COCCn1cc(-c2nc(-c3cc4cccnc4n3C)cs2)c2ccccc21 | 18.7% | 19.8% | 59.1% | 52.1% | 44.2% | 54.9% | 60.7% | 33.2% | 46.2% | 26.6%
N#C/C(=C\c1ccc(-c2cccc(Cl)c2)o1)C(=O)Nc1ncc(Cc2ccc(Cl)cc2)s1 | 97.2% | 69.4% | 35.9% | 23.7% | 69.9% | 31.4% | 51.6% | 74.1% | 43.6% | 87.1%
COc1cc(/C=C/C(=O)c2cc(OC)c(OC)c(OC)c2)ccc1Oc1nc2c(c(=O)n(C)c(=O)n2C)n1C | 76.3% | 1.98% (active) | 11.6% | -92.1% (active) | -8.16% (active) | -21.9% (active) | -47.2% (active) | 29.4% | 5.81% (active) | 2.13% (active)
CNCC[C@H](Oc1cccc2ccccc12)c1cccs1 | 104% | 78.9% | 79.1% | 63.7% | 90% | 96.9% | 88.4% | 111% | 91.9% | 50.4%
